Measured values published in PubChem BioAssay.
Several values for one entry are separate records, joined by “and”; a condition that tells them apart may be missing. Equal values may be shown once. Inconclusive results are not listed. Activity calls are given as the source filed them.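 How the source made its calls, unless noted: active means GFP response, as percent of the DMSO control, above the screen-wide mean plus 3 SD, about 139; inconclusive means no response measured because the compound's own fluorescence interfered; inactive means the rest.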

Tests used:
[1] = rapamycin-like changes in RPL19A-GFP expression – cell-based, S. cerevisiae, multiplex flow cytometry, primary screen (AID 1862; in the data active means percent of DMSO control GFP below about 86%;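 further: lower values mimic rapamycin by blocking the RPL19A rise seen in DMSO cells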); details: S. cerevisiae RPL19A-GFP strain, flow cytometry fluorescence, 3 h; at 10 µM; stronger effect = lower value
[2] = TOR pathway GLN3 branch reporter MEP2-GFP changes – S. cerevisiae, multiplex flow cytometry, primary screen (AID 1867);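 further: median GFP channel fluorescence of barcode-gated MEP2-GFP cells measured by flow cytometry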; details: S. cerevisiae MEP2-GFP strain, 3 h, at 10 µM, stronger effect = higher value, 100% means same as DMSO wells
[3] = TOR pathway RTG branch CIT2 reporter changes – S. cerevisiae, GFP fusion, multiplex flow cytometry, primary screen (AID 1870;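 active means percent response above a set limit, the screen-wide mean plus 3 SD, cut at about 130% in these data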;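 further: barcoded CIT2-GFP strain pooled with four other GFP strains with rapamycin as positive control; median GFP fluorescence per well over plate mean of DMSO wells so 100% = DMSO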); details: S. cerevisiae CIT2-GFP expression, 3 h, at 10 µM, stronger effect = higher value
[4] = TOR pathway LAP4-GFP level changes – S. cerevisiae, multiplex flow cytometry, primary screen (AID 1873;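 active means GFP signal, as percent of the solvent control, above the screen mean plus 3 SD, about 149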); details: S. cerevisiae LAP4-GFP expression, 3 h, at 10 µM, stronger effect = higher value
[5] = yeast AGP1-GFP level changes, GLN3 branch – cell-based, multiplex flow cytometry, S. cerevisiae, primary screen (AID 1887;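 active means GFP signal above the screen-wide mean plus 3 SD, that is over about 124.5% of the solvent control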;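 further: AGP1-GFP fusion strain of S. cerevisiae within a five-strain barcoded multiplex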); details: 3 h, at 10 µM, stronger effect = higher value
[6] = reduced mouse 2C T cell binding to pMHC/ICAM-1 vesicles – MLPCN validation set, flow cytometry, LFA-1/ICAM-1 modulator project, pilot screen (AID 2523;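 active means response below a set limit, under 55% cells CD8-positive and vesicle-bound, and CD8 cells' 90th-percentile brightness under 279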;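 on vesicle binding response: mean PE anti-B7-1 fluorescence of CD8+ cells relative to row control; 100% = QL9-loaded vesicles with DMSO vehicle in the same plate row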); details: 2C mouse CD8+ T cells, at 7 µM, stronger effect = lower value; double positive events: measured here: CD8+/vesicle+ event percentage
[7] = molecular target: Integrin beta-1 (Homo sapiens) + Integrin alpha-4 (Homo sapiens) (UniProt P13612+P05556); test: alpha4beta1 integrin LIBS antibody binding reduction – U937 cells, HUTS-21 mAb, flow cytometry, validation set, VLA-4 allosteric modulator project, pilot screen (AID 2674;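 active means inhibition above 50%, about 3 SD of the validation set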;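 further: antibody binding induced by the VLA-4 ligand LDV present at three times its Kd; 0% = LDV ligand with antibody and no compound and 100% = antibody without LDV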); details: HUTS-21 LIBS mAb binding, at 6.7 µM, stronger effect = higher value, binding induced by LDV ligand
[8] = calorie-restriction mimetic ROS inhibitors, yeast – validation compound set, pilot screen (AID 2706;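 active means superoxide response below 65% of plate, a cut near 3 SD across the whole screen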;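 further: yeast exposed to compound for one week at 30 degrees C before staining; 100% = mean of all compound wells on the same plate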); details: S. cerevisiae aging, superoxide DHE fluorescence; at 10 µM; stronger effect = lower value
[9] = molecular target: Beta-adrenergic receptor kinase 1 (Homo sapiens) (UniProt P25098); test: GRK2 binders displacing RNA aptamer, biochemical, validation, human GRK2, bead flow cytometry (AID 488806;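 active means aptamer binding inhibition above 30%, about 3 SD of noise from non-fluorescent compounds; inactive means inhibition at or below 30%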); details: bead-bound GRK2, FAM-aptamer displacement, at 10 µM, stronger effect = higher value
[10] = molecular target: Beta-2 adrenergic receptor (Homo sapiens) (UniProt P07550); test: agonist-induced loss of surface beta2AR – cell-based, FAP fluorogen, flow cytometry, validation set, pilot screen (AID 504459;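 active means percent response above 42, roughly 3 SD of non-fluorescent test compounds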;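 further: agonist-driven loss of surface beta2AR via internalization measured by FAP dye flow cytometry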); details: Am2.2-beta2AR cells, at 10 µM, stronger effect = higher value
[11] = molecular target: AP-2 complex subunit beta (Homo sapiens) (UniProt P63010); test: beta-arrestin/AP2 interaction blockers – biochemical, validation set, GST-AP2 beads, flow cytometry, pilot screen (AID 504541;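 active means inhibition above 54%, about 3 SD of non-fluorescent compounds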;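 further: AP2 carries R879A mutation and is captured from E. coli lysate; bead-bound FITC arrestin peptide fluorescence measuring arrestin peptide binding to AP2; 0% = DMSO wells and 100% = excess unlabeled arrestin peptide control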); details: FITC arrestin peptide, at 10 µM, stronger effect = higher value, AP2 beta2 appendage fragment, R879A mutant
[12] = cytosolic pH regulators acting via V-ATPase – S. cerevisiae, pHLuorin, HTS validation (AID 504600; in the data active means response above about 15%;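 further: plate controls were DMSO for no effect and reference compound for full effect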); details: V-ATPase proton transport, at 10 µM, stronger effect = higher value
[13] = test system: anti-desmoglein-3 scFv antibody binding to human DSG3; test: blockers of pathogenic pemphigus antibody–desmoglein-3 binding – biochemical, validation compound set, bead-based, flow cytometry, pilot screen (AID 588368;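 active means binding below the plate cutoff, the plate median minus 3 SD, with a reading above zero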;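 further: signal is the median channel fluorescence of bead-bound GFP antibody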); details: Protein G beads, DSG3-Fc, scFv-GFP binding, at 10 µM, stronger effect = lower value
[14] = Nile Red efflux blockade in pump-expressing yeast – validation compound set, multiplex, phenotypic, pilot screen (AID 588506;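 active means efflux inhibition above 0.42, the validation set average plus 4 SD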;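 further: Nile Red retained in cells so higher fluorescence means more efflux inhibition; 0 = negative control wells and 1 = enniatin B 25 µM full block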); details: S. cerevisiae pump-expressing triplex, Nile Red efflux flow cytometry; at 10 µM; stronger effect = higher value; the pumps come from Candida albicans
[15] = molecular target: ATP-binding cassette sub-family B member 6 (Homo sapiens) (UniProt Q9NP58); test: blockers of ABCB6-driven porphyrin uptake – K562-ABCB6 cells, flow cytometry, validation set, pilot screen (AID 588550;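 active means inhibition above the screen-wide mean plus 3 SD, about 51%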;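 further: 0% = DMSO wells and 100% = benzethonium chloride 70 µM positive control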); details: K562-ABCB6 porphyrin accumulation, 1 h, at 10 µM, stronger effect = higher value
[16] = AML differentiation inducers, ER-HoxA9 marrow cells – cell-based, GFP/MAC1 double positive, flow cytometry, validation set, primary screen (AID 588685;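 active means differentiation response of at least 50%, scaled between solvent and reference control, from cells with both markers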;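 further: compound exposure lasts four days before antibody staining and flow analysis; 0% = DMSO wells and 100% = 5 µM fulvestrant positive control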); details: stronger effect = higher value, normalized: vehicle 0, fulvestrant 100

ATP-binding cassette sub-family B member 6 (Homo sapiens), sequence (Q9NP58 whole entry, looked up): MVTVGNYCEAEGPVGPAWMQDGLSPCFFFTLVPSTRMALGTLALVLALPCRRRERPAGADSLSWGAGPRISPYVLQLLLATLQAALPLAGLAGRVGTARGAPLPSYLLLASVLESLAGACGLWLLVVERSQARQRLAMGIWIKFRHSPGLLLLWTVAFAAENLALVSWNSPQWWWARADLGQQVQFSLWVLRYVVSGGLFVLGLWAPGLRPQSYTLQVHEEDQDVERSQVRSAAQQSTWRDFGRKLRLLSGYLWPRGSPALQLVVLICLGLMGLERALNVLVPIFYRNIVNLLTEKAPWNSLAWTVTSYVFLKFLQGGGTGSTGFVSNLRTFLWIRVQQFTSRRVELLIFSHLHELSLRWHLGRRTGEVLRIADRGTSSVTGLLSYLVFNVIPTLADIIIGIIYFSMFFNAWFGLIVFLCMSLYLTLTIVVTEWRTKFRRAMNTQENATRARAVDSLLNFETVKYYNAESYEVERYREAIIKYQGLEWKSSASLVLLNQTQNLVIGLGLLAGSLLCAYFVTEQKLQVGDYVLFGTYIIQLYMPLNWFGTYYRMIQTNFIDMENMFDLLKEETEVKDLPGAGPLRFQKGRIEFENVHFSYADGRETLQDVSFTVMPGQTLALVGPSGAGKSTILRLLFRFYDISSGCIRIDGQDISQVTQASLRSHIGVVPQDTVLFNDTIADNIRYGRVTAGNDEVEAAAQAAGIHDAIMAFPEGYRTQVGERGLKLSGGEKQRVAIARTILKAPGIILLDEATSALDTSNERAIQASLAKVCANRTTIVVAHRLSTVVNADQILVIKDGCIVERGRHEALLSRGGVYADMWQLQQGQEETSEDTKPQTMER
Integrin beta-1 (Homo sapiens) + Integrin alpha-4 (Homo sapiens), sequence (P05556 whole entry, looked up): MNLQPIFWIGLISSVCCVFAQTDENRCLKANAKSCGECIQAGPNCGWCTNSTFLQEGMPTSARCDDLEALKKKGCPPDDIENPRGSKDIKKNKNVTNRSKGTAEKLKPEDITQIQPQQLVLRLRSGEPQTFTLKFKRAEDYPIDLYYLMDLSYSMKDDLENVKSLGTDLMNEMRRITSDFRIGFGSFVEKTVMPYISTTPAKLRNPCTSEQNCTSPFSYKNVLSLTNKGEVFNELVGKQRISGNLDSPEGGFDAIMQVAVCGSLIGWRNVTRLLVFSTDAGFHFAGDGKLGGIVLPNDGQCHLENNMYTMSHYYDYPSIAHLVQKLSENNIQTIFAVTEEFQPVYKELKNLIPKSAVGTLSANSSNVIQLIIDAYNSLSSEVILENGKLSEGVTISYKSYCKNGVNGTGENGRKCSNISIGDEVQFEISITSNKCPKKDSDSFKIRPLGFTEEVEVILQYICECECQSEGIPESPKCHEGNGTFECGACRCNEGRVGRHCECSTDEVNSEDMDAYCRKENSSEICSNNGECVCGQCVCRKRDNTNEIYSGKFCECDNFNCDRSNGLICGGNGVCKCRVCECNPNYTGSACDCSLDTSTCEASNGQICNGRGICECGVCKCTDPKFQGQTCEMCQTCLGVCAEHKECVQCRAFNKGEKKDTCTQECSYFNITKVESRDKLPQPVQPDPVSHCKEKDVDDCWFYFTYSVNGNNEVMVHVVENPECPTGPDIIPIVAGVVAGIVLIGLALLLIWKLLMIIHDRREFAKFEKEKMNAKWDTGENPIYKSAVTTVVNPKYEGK
Integrin beta-1 (Homo sapiens) + Integrin alpha-4 (Homo sapiens), sequence (P13612 whole entry, looked up): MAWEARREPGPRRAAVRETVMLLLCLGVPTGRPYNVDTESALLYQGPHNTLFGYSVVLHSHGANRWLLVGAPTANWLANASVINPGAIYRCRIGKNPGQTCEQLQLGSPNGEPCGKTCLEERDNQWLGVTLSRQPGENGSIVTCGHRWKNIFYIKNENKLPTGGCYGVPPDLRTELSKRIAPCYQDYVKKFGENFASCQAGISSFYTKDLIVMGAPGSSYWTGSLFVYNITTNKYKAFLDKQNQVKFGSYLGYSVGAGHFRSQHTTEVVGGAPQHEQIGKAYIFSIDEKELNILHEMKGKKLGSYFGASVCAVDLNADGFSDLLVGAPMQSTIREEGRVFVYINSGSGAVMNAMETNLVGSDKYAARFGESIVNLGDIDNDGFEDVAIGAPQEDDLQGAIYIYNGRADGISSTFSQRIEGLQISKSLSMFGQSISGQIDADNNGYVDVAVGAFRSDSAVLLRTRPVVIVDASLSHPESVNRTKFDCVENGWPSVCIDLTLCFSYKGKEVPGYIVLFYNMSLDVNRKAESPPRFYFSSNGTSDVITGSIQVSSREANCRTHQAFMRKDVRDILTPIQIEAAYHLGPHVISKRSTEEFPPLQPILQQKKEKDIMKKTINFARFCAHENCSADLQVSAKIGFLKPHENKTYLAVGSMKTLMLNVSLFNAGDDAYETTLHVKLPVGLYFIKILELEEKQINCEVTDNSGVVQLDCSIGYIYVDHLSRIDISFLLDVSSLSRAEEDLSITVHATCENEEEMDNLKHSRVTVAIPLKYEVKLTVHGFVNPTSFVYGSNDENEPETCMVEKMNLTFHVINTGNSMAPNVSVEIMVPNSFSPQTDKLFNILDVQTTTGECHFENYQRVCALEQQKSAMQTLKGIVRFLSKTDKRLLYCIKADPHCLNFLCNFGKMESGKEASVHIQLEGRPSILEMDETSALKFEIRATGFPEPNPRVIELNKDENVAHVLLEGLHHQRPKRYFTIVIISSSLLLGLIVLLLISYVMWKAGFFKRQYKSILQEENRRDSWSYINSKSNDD
Beta-adrenergic receptor kinase 1 (Homo sapiens), sequence (P25098 whole entry, looked up): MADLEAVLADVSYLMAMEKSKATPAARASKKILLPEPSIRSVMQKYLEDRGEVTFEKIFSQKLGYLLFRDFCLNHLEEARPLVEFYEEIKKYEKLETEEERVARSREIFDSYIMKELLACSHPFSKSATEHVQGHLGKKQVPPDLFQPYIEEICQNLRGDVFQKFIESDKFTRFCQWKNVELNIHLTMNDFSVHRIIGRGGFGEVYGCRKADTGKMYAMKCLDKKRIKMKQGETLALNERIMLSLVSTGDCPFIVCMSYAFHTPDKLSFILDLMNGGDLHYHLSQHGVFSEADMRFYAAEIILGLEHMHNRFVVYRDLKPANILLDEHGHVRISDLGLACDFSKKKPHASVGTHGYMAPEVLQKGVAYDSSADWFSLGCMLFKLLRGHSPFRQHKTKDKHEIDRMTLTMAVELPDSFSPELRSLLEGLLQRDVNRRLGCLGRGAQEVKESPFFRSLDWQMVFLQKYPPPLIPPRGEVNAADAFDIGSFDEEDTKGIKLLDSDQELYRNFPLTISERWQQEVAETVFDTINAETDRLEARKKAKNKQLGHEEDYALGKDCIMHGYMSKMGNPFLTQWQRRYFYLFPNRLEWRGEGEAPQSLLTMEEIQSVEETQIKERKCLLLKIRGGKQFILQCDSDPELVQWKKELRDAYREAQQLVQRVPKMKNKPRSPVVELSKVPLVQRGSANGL
Beta-2 adrenergic receptor (Homo sapiens), sequence (P07550 whole entry, looked up): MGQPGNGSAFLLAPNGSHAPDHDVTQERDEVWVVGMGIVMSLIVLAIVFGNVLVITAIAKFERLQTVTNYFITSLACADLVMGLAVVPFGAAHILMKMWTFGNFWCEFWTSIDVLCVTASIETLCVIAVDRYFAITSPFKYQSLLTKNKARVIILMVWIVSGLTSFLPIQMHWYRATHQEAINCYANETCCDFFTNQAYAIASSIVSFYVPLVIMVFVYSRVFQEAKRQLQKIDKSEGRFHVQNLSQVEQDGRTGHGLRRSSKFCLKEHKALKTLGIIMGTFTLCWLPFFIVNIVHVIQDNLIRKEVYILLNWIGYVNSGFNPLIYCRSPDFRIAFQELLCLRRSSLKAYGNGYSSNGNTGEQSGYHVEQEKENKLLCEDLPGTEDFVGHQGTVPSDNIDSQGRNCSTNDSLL
AP-2 complex subunit beta (Homo sapiens), sequence (P63010 whole entry, looked up, the tested form may be a part, one chain of several): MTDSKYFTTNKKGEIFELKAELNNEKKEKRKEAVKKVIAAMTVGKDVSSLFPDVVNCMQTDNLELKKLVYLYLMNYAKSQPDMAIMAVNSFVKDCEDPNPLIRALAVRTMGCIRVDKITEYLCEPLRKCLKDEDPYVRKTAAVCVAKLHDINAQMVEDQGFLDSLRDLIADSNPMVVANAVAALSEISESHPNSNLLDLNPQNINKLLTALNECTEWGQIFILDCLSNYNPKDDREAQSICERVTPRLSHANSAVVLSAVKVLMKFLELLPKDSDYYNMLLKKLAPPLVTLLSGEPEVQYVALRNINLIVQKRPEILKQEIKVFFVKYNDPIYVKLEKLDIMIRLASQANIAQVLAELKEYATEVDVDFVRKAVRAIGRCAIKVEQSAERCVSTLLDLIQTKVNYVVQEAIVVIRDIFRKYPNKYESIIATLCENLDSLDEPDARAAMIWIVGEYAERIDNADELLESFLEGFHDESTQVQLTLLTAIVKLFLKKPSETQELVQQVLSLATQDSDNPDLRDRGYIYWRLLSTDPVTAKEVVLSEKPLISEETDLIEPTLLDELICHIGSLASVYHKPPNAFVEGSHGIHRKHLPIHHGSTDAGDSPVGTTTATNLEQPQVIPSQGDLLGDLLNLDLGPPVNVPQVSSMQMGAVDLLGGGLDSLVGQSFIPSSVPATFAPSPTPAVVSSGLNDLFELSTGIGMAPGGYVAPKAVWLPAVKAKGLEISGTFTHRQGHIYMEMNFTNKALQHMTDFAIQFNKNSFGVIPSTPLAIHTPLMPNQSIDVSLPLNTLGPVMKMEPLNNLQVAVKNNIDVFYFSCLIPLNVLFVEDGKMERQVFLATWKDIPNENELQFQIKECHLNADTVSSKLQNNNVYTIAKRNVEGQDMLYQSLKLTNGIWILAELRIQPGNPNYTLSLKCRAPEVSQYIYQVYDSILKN

SMILES	percent of DMSO control GFP [1]	GFP response vs DMSO [2]	percent response of DMSO control [3]	GFP response vs DMSO [4]	GFP response, % of DMSO [5]	double positive events [6]	vesicle binding response [6]	inhibition [7]	superoxide response (% of plate) [8]	aptamer binding inhibition [9]	response [10]	inhibition [11]	response [12]	binding (% of control) [13]	efflux inhibition (fraction of control) [14]	inhibition [15]	differentiation response [16]
C/C(=N\NC(=O)c1ccccc1[N+](=O)[O-])c1ccc(Br)s1	98.4% (inactive)	107% (inactive)	107% (inactive)	100% (inactive)	101% (inactive)	57.5%	94.2% (inactive)	0.25% (inactive)	97.9% (inactive)	2% (inactive)	-0.6% (inactive)	7.49% (inactive)	-4.2% (inactive)	95.7% (inactive)	-0.235 (inactive)	-10% (inactive)	-4.57% (inactive)
NS(=O)(=O)c1ccc(CCNC(=O)C2CCCN2C(=O)OCc2ccccc2)cc1 (stereo not given)	97.2% (inactive)	109% (inactive)	112% (inactive)	77.6% (inactive)	103% (inactive)	52.2%	214% (inactive)	1.61% (inactive)	110% (inactive)	-8% (inactive)	-16.9% (inactive)	-5.77% (inactive)	2.16% (inactive)	104% (inactive)	0.19 (inactive)	11% (inactive)	3.28% (inactive)
CCOc1ccc(CC2CCC(=O)NC2=O)cc1 (stereo not given)	103% (inactive)	102% (inactive)	104% (inactive)	110% (inactive)	115% (inactive)	64%	156% (inactive)	-3.67% (inactive)	105% (inactive)	6% (inactive)	-15.9% (inactive)	12.5% (inactive)	-1.14% (inactive)	95.7% (inactive)	0 (inactive)	9% (inactive)	20.6% (inactive)
CCCc1cc(=O)[nH]c(=S)[nH]1	99.1% (inactive)	101% (inactive)	96.5% (inactive)	103% (inactive)	107% (inactive)	61.7%	144% (inactive)	-2.43% (inactive)	86.8% (inactive)	0% (inactive)	-3.16% (inactive)	-5.08% (inactive)	12.1% (inactive)	101% (inactive)	0.44 (active)	-3% (inactive)	-1.65% (inactive)
CN1[C@@H]2CC(OC(=O)[C@H](CO)c3ccccc3)C[C@H]1[C@@H]1O[C@@H]12 (stereo not given in full)	107% (inactive) and 99.1% (inactive)	101% (inactive) and 115% (inactive)	109% (inactive) and 93.9% (inactive)	109% (inactive) and 117% (inactive)	114% (inactive) and 103% (inactive)	62.9% and 62.1%	177% (inactive) and 215% (inactive)	0.25% (inactive) and 6.4% (inactive)	99.8% (inactive) and 101% (inactive)	-1% (inactive) and 3% (inactive)	-2.34% (inactive) and -12.4% (inactive)	14.7% (inactive) and 37.8% (inactive)	-8.23% (inactive) and -3.95% (inactive)	101% (inactive) and 98.7% (inactive)	-0.26 (inactive) and -0.1 (inactive)	-10% (inactive) and 4% (inactive)	-3.11% (inactive) and -2.4% (inactive)
CN1CC2CCCC3(C1)C(=O)NC1(CCCCC1)N=C23 (stereo not given)	105% (inactive)	105% (inactive)	111% (inactive)	97.3% (inactive)	107% (inactive)	58.9%	281% (inactive)	3.7% (inactive)	103% (inactive)	1% (inactive)	-7.22% (inactive)	-5.67% (inactive)	3.54% (inactive)	99% (inactive)	-0.26 (inactive)	1% (inactive)	-6.6% (inactive)
C=CCC1(Cl)C(=O)C(Cl)=C(N2CCOCC2)C1(OC)OC (stereo not given)	101% (inactive)	94.1% (inactive)	108% (inactive)	99.1% (inactive)	95.2% (inactive)	59.1%	167% (inactive)	-4.52% (inactive)	102% (inactive)	2% (inactive)	-2.88% (inactive)	-0.19% (inactive)	-0.35% (inactive)	98.9% (inactive)	-0.21 (inactive)	8% (inactive)	-4% (inactive)
O=C(NCc1ccc2c(c1)OCO2)c1ccc2c(c1)OCCO2	101% (inactive)	105% (inactive)	105% (inactive)	92.6% (inactive)	101% (inactive)	61%	132% (inactive)	11% (inactive)	104% (inactive)	-1% (inactive)	0.83% (inactive)	-6.32% (inactive)	-0.38% (inactive)	103% (inactive)	-0.21 (inactive)	11% (inactive)	20.3% (inactive)
Cc1ccc(Cl)c(OCCCN(C)Cc2ccccc2)c1	100% (inactive)	96.6% (inactive)	98.3% (inactive)	106% (inactive)	106% (inactive)	64.5%	161% (inactive)	13.4% (inactive)	95% (inactive)	2% (inactive)	-6.56% (inactive)	0.6% (inactive)	0.72% (inactive)	112% (inactive)	-0.26 (inactive)	19% (inactive)	-6.96% (inactive)
CCN(CC)C(=O)c1sc(NC(=O)c2c(OC)cccc2OC)c(C#N)c1C	101% (inactive)	98.7% (inactive)	105% (inactive)	88.2% (inactive)	94.7% (inactive)	66.7%	229% (inactive)	1.59% (inactive)	95.2% (inactive)	4% (inactive)	-1.95% (inactive)	-5.78% (inactive)	12% (inactive)	97.3% (inactive)	-0.025 (inactive)	14% (inactive)	5.67% (inactive)
